Laboratory results as given in PubChem BioAssay AID1347136 (National Center for Advancing Translational Sciences (NCATS), 2019).
The other results are listed elsewhere or left out. Results filed as inconclusive are left out. Calls of active or inactive are those of the source. The call rests on the fitted dose curve; in most records, active means well fitted inhibition curve with a large enough effect; inconclusive means small, poorly fitted or top-dose-only effect; inactive means no such curve, though single readings can be large or run the other way.

assay: qHTS of pediatric cancer cell lines to identify multiple opportunities for drug repurposing: Orthogonal 3D viability screen for SJ-GBM2 cells; details: SJ-GBM2 3D spheroid viability, PI/Hoechst imaging, 72 h
Excerpt: Drug repurposing or repositioning has been offered as a strategy for drug development in oncology programs. This approach has special potential for childhood cancers and other rare or orphan diseases, where the expected return on new drug development has been a disincentive to pharmaceuticals. […] In this project we exploit the poly-pharmacology of drugs to discover new indications via phenotypic screening of a panel of 19 well-characterized cell lines derived from solid tumors seen in children and adolescents. The goal is to identify approved drugs with previously unrecognized anticancer properties that has the potential to reveal new mechanisms and biological processes involved in carcinogenesis or drug resistance. We employed a titration-based paradigm (quantitative high-throughput screening or qHTS), where all compounds were tested at multiple concentrations for their effect on cell viability. Concentration-response curves (CRCs) were derived directly from the primary screen, and both potency and efficacy values were used to identify compounds with robust bioactivity profiles. […] These two assays will be used to validate active compounds and assess the correlation of compound's potency in 2D vs 3D cultures on selected cell lines. Assay Submitter: Nathalia J. Martinez, National Center for Advancing Translational Sciences, National Institutes of Health, Rockville, MD, USA; email: natalia.martinez@nih.gov Shen, M et al. Quantitative high-throughput phenotypic screening of pediatric cancer cell lines identifies multiple opportunities for drug repurposing. Oncotarget 2017 Dec 19;9(4):4758-4772. PMID 29435139.
The cells were obtained from University of North Carolina (UNC), Pediatric Preclinical Testing Program (PPT), and Coriell Institute (CI). qHTS viability in 3D culture: Cells were assayed in phenol red-free growth media at a density of 1,000 cells/well, with the exception of Daoy, and SH-N-SH which were assayed at 1,500 cells/ well. Thirty muL of cells were dispensed into 384-well, ULA, round bottom plates (Corning) using a Multidrop dispenser. Plates were spun down at 1,000 rpm for 1 min and incubated at 37 degrees C, 5% CO2, under a humidified atmosphere for either 24 (Daoy) or 48 hours (all other cell lines) to allow spheroid formation. Ninety-two nanoliter of compounds and controls (neutral control DMSO or positive control bortezomib at final concentrations of 0.5 µM) were subsequently transferred via GNF Pintool. Plates were sealed using a breathable seal (Diversified Biotech, Dedham, MA) and incubated for 72 hours at 37 degrees C. Spheroid viability was first determined by high-content imaging using Hoechst 33342 and Propidium Iodide (PI, ThermoFisher Scientific), followed by addition of CellTiter-Glo 3D (Promega). Specifically, 3 µL/well of PBS containing a 1:500 dilution of both dyes was dispensed using Multidrop. Dyes were incubated for 1 hour before imaging using the Celigo Image Cytometer. Then, 20 µl of CellTiter-Glo 3D were added per well. Plates were incubated for 30 min at RT on a VWR microplate shaker (300 rpm) and analyzed for luminescence intensity using a ViewLux High-throughput CCD imager equipped with clear filters. Image analysis was done using the Celigo Tumorsphere 1+2+3 application software as previously described. Briefly, spheroids were first identified using bright-field image segmentation, and then the fluorescent intensities of PI and Hoechst 3342 were obtained using red (EX: 531/40 nm, EM: 629/53 nm) and blue (EX: 377/50 nm, EM: 470/22 nm) filters, respectively. The data were exported to Excel, and the average fluorescent intensities were used to calculate the ratio of PI over Hoechst, which was used to quantify viability. Percent activity based on neutral and positive control bortezomib was derived.

SMILES	Potency
CC(NCc1ccc2c(c1)nc(NC(=O)c1ccc(-c3cn[nH]c3)s1)n2CC(C)(C)O)C(C)(C)C (stereo unspecified)	162 nM (active)
COC(=O)Nc1nc2ccc(Sc3ccccc3)cc2[nH]1	574 nM (active)
CC1(C)O[C@@H]2C[C@@H]3[C@H]4C[C@@H](F)C5=CC(=O)C=C[C@]5(C)[C@@]4(F)[C@@H](O)C[C@]3(C)[C@]2(C(=O)CO)O1	574 nM (active)
COc1c(C)c2c(c(O)c1C/C=C(\C)CCC(=O)O)C(=O)OC2	722 nM (active)
CC[C@H]1CN2CCc3cc(OC)c(OC)cc3[C@@H]2C[C@@H]1C[C@H]1NCCc2cc(OC)c(OC)cc21	72.2 nM (active)
CC[C@]1(O)C[C@@H]2CN(CCc3c([nH]c4ccccc34)[C@@](C(=O)OC)(c3cc4c(cc3OC)N(C)[C@H]3[C@@](O)(C(=O)OC)[C@H](OC(C)=O)[C@]5(CC)C=CCN6CC[C@]43[C@@H]65)C2)C1	40.6 nM (active)
